JMJD2A Tudor inh: qHTS Assay for Inhibitors of JMJD2A-Tudor Domain; Potency, µM (highest dose often 114 µM), for inactives: top-dose activity change, negative = inhibition, actives largely listed as inhibitors; Lysine-specific demethylase 4A (Homo sapiens), O75164; actives 4.4% (n = 390,000); AID 504339, 2011; AlphaScreen JMJD2A-Tudor / H3K4me3 peptide binding; further: on the % scale 0 is the no-effect control and ±100 the full control effect; nearly all actives have a fitted effect of over 50% in size
G9a block: qHTS Assay for Inhibitors of Histone Lysine Methyltransferase G9a | actives 8.8% (n = 350,000) | Histone-lysine N-methyltransferase EHMT2 (Homo sapiens), Q96KQ7 | Potency, µM (titrated, usually from 102 µM), inactives show top-dose activity, negative = inhibition, actives largely listed as inhibitors | G9a H3K9 monomethylation, AlphaScreen, 2 h; further: on the % scale 0 is the no-effect control and ±100 the full control effect; nearly all actives have a fitted effect of over 75% in size
Target sequence (Q96KQ7 913-1193 limits assumed): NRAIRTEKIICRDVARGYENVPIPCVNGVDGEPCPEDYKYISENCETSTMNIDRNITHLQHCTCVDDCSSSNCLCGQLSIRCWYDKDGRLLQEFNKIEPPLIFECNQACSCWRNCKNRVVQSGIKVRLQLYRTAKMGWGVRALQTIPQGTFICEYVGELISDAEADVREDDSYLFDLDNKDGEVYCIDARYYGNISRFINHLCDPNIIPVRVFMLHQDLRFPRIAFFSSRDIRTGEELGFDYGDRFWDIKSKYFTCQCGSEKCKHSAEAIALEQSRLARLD
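G9a (20 nM) was preincubated 15 min with compound, then reacted 2 h at room temperature with 500 nM biotin-H3K9 peptide and 20 µM SAM. Monomethyl-H3K9 detected by AlphaScreen using anti-H3K9me1 antibody.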
HP1b chromo inh: HTS for Inhibitors of HP1-beta Chromodomain Interactions with Methylated Histone Tails; Potency, µM (highest dose often 114 µM), for the others: at the highest dose activity change, negative = inhibition, actives largely listed as inhibitors; AlphaScreen HP1-beta / biotin-H3K9me3 peptide binding; actives 0.56% (n = 390,000); further: nearly all actives have a fitted effect of over 70% in size
Target sequence (P83916 whole entry, looked up): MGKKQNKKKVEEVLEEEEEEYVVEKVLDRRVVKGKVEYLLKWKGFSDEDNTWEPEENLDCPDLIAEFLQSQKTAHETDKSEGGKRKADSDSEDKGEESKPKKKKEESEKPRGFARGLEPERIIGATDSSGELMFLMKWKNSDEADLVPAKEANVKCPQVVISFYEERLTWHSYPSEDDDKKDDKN
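HP1-beta protein (50 nM final) preincubated 30 min at room temperature with biotinylated H3(1-18)K9me3 peptide (50 nM) in PBS pH 7.4, 0.01% Tween-20, then compound added for 30 min. AlphaScreen streptavidin donor/nickel chelate acceptor beads (10 ug/mL final), 30 min dark, luminescence read.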
BAZ2B block: qHTS Assay for Inhibitors of BAZ2B; Bromodomain adjacent to zinc finger domain protein 2B (Homo sapiens), Q9UIF8; AlphaScreen BAZ2B-H3K14Ac peptide displacement; Potency, µM (titrated, usually from 114 µM), for the others: at the top dose activity change, negative = inhibition, actives largely listed as inhibitors; actives 4.4% (n = 360,000); AID 504333, 2011; further: on the % scale 0 is the no-effect control and ±100 the full control effect; nearly all actives have a fitted effect of over 60% in size
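BAZ2B (50 nM) with biotin-H3(5-23)K14Ac peptide (50 nM) in PBS pH 7.4, 0.01% Tween-20, preformed 30 min, then compound 30 min at room temperature; top concentration 110uM. AlphaScreen streptavidin donor/nickel chelate acceptor beads (10 ug/mL final), 20 min dark, signal read.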
L3MBTL1 block: qHTS Assay for the Inhibitors of L3MBTL1; AID 485360, 2010; AlphaScreen L3MBTL1–H3K9me1 peptide binding; Potency, µM (titrated, usually from 57.1 µM), inactives show top-dose activity, negative = inhibition, usual class: inhibitors; actives 0.66% (n = 230,000); further: on the % scale 0 is the no-effect control and ±100 the full control effect; nearly all actives have a fitted effect of over 60% in size
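Read-out is AlphaScreen signal from streptavidin donor and nickel chelate acceptor beads (10 ug/mL final each) bridging L3MBTL1 (50 nM) and biotinylated K9-monomethylated H3(1-15) peptide (75 nM), after 30 min compound exposure at room temperature.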
Sfp inh: qHTS Assay for Inhibitors of Bacillus subtilis Sfp phosphopantetheinyl transferase (PPTase); Biochemical Sfp PPTase activity, qHTS; actives 3.5% (n = 310,000); AID 1490, 2009; Potency, µM, without a hit: largest response in the series, negative = inhibition, most hits filed as inhibitors;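 further: the enzyme is Sfp with the accession as filed and its product quenches rhodamine fluorescence; 0% = enzyme reaction without inhibitor and -100% = no enzyme wells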
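Fluorescence-quenching assay with 15 nM Sfp, 5 uM rhodamine-CoA and 12.5 uM BHQ-2-labelled ybbR peptide in pH 7.6 Hepes/MgCl2 buffer. Enzyme was pre-incubated with compound for 15 min at room temperature. Rate was taken from the 30-min fluorescence change (525/598 nm).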
An asterisk follows results filed as active; [ ] = another dose, or the depositor's remark. Sampled rows, rich in hits. Any-hit rate of the full collection: about 12%. The call rests on the fitted dose curve; in most records, active means well fitted curve in the direction sought with a large enough effect; inconclusive means small, poorly fitted or top-dose-only effect, or another doubt; inactive means no such curve, though single readings can be large; an effect the other way counts as inactive or inconclusive. Potency means the concentration at half of the fitted maximal effect.

Screening CCN(CC)S(=O)(=O)c1ccc(NC2c3ncccc3C(=O)N2Cc2ccccc2)cc1 (stereo not drawn) returned JMJD2A Tudor inh 28µM*, HP1b chromo inh -5%, BAZ2B block inconclusive, L3MBTL1 block -14% and Sfp inh -25%.
Screening CCOc1ccc(N2CC(C(=O)Nc3nnc(CC)s3)CC2=O)cc1 (stereo not drawn) returned JMJD2A Tudor inh -4%, G9a block inconclusive, HP1b chromo inh 20%, BAZ2B block -2% and Sfp inh 56µM*.
For Cc1ccc(-c2nc(CCNC(=O)c3ccco3)cs2)cc1 the results were JMJD2A Tudor inh -12%, G9a block -21%, HP1b chromo inh 3%, BAZ2B block 5% and L3MBTL1 block 1%.
`O=C(CCN1C(=O)/C(=C/c2cccs2)SC1=S)Nc1ccc(O)cc1` gave JMJD2A Tudor inh -1%, G9a block -8%, HP1b chromo inh 14%, BAZ2B block -3% and Sfp inh 19%.
CCOC(=O)[C@@H]1[C@H]2COc3ccc(Br)cc3[C@H]2N2C(=O)N(c3ccc(C)cc3)C(=O)[C@]12C was read as JMJD2A Tudor inh -19%, G9a block -7%, HP1b chromo inh 12%, BAZ2B block -24%, L3MBTL1 block -7% and Sfp inh 15%.
For COC(=O)c1cc2occc2n1CC(=O)Nc1ccc(C(C)C)cc1 the results were JMJD2A Tudor inh -4%, G9a block 1%[59 µM], HP1b chromo inh 35% and BAZ2B block -4%.
`COc1cc(C(=O)N/N=C/c2ccc(OC)c(CN3CCN(c4ccc(F)cc4)CC3)c2)ccc1O` gave JMJD2A Tudor inh 45µM*, G9a block inconclusive, HP1b chromo inh -14%, BAZ2B block -70% and Sfp inh 2%.
`CC1CCN(c2ccc(NC(=O)c3ccc([N+](=O)[O-])o3)cc2)CC1` gave JMJD2A Tudor inh -26%, G9a block 35µM*, HP1b chromo inh -1%, BAZ2B block -31% and L3MBTL1 block -9%.
For NS(=O)(=O)c1ccc(-c2ccc(C=O)o2)cc1 the results were JMJD2A Tudor inh -8%[11.4 µM], G9a block -42%, HP1b chromo inh 51%, BAZ2B block -3%, L3MBTL1 block 20% and Sfp inh 12%.
`CCOc1cccc(C(=O)Nc2ccc(N(CC)CC)cc2)c1` gave JMJD2A Tudor inh 25µM*, G9a block 8.9µM*, HP1b chromo inh inconclusive, BAZ2B block 40µM*, L3MBTL1 block inconclusive and Sfp inh 0%.
Screening COc1ccc(NS(=O)(=O)c2ccc3[nH]c4c(c3c2)CCCCC4)cc1 returned JMJD2A Tudor inh 32µM*, G9a block inconclusive, HP1b chromo inh inconclusive and BAZ2B block 2%[57.1 µM].
`CC(C(=O)NCc1ccccc1)n1cc([N+](=O)[O-])cn1` (stereo not drawn) gave JMJD2A Tudor inh 1%, G9a block -4%, HP1b chromo inh 53%, BAZ2B block 5% and Sfp inh 11%.
`COc1cc(OC)cc(C(=O)Nc2ccc3oc(-c4ccc(Cl)cc4)nc3c2)c1` gave JMJD2A Tudor inh -11%, G9a block 18%[59 µM], HP1b chromo inh 33% and BAZ2B block 0%.
Screening CN(CC(=O)Nc1cccc(F)c1)C(=O)c1ccc(N2CCOCC2)c([N+](=O)[O-])c1 returned JMJD2A Tudor inh -20%, G9a block 6%, HP1b chromo inh 13%, BAZ2B block -19% and Sfp inh 12%.
Screening Nc1cnn(Cc2ccc(F)cc2)c1 returned JMJD2A Tudor inh -21%, G9a block inconclusive, HP1b chromo inh 29%, BAZ2B block inconclusive, L3MBTL1 block 3% and Sfp inh 24%.
CCCCC1CCC(CCCC(C)CCC(=O)O)CC1 (stereo not drawn) was read as JMJD2A Tudor inh inconclusive, G9a block 4%[59 µM], HP1b chromo inh inconclusive and BAZ2B block -32%.
`CC1C(=O)N(Cc2ccc([N+](=O)[O-])cc2)c2ccccc2N1C(=O)C1CC1` (stereo not drawn) gave JMJD2A Tudor inh -7%, G9a block 2%, HP1b chromo inh 34%, BAZ2B block -22%, L3MBTL1 block 1% and Sfp inh 9%.
For N[C@@H](C(=O)O)c1ccc(C(=O)O)c(C(=O)O)c1 the results were G9a block 32%[59 µM] and Sfp inh 4%.
Screening C[C@](N)(C(=O)O)c1ccc(-c2nn[nH]n2)cc1 returned Sfp inh 28µM*.
For O=C(CCn1cnc(-c2ccccc2)c1-c1ccccc1)N/N=C/c1ccccc1O the results were JMJD2A Tudor inh 25µM*, G9a block 45µM*, HP1b chromo inh inconclusive, BAZ2B block inconclusive, L3MBTL1 block 0% and Sfp inh 6%.
`COC(=O)c1ccc(C2/C(=C(/O)c3ccc4c(c3)CC(C)O4)C(=O)C(=O)N2CCN2CCOCC2)cc1` (stereo not drawn) gave JMJD2A Tudor inh inconclusive, G9a block 50µM*, HP1b chromo inh 46%, BAZ2B block -17%[57.1 µM] and Sfp inh -8%.
For CCN(CC(=O)Nc1ccc(NC(C)=O)cc1)C(=O)c1ccccc1SCC(=O)N1CCCC1 the results were JMJD2A Tudor inh -11%, G9a block inconclusive, HP1b chromo inh 30%, BAZ2B block -3% and L3MBTL1 block 5%.
COc1cccc(NC(=O)CN(C)C(=O)Cc2ccc3c(c2)CCC3)c1 was read as JMJD2A Tudor inh -8%, G9a block inconclusive, HP1b chromo inh 14%, BAZ2B block 8% and L3MBTL1 block -2%.
O=C(CN1CCN(c2nc(-c3ccc(F)cc3)cs2)CC1)Nc1ccc2c(c1)OCO2 was read as JMJD2A Tudor inh -26%, G9a block 45µM*, HP1b chromo inh -24%, BAZ2B block inconclusive, L3MBTL1 block -16% and Sfp inh 2%.
Screening Cc1ccc(Cc2ccc(C(=O)NNC(N)=S)o2)cc1 returned JMJD2A Tudor inh -33%, G9a block 56µM*, HP1b chromo inh -9%, BAZ2B block -3%, L3MBTL1 block 1% and Sfp inh 2%.
For NCCCNc1nc(N)c([N+](=O)[O-])c(NC2CCCCC2)n1 the results were JMJD2A Tudor inh -21%, G9a block -12%, HP1b chromo inh 9%, BAZ2B block 4% and Sfp inh -12%.

From PubChem
